Shown are actives, neighbours in structure and some others; about 3% of the full set was active somewhere.
14-3-3 Bad PPI – inhibitors of 14-3-3 zeta/Bad binding, primary screen, biochemical, TR-FRET, bovine 14-3-3 zeta. 14-3-3 protein zeta/delta (Bos taurus), P63103. TR-FRET 14-3-3zeta/Dy647-pBad peptide displacement, 1 h. inhibition, % at 21.7 µM. actives 0.71% (n = 220,000). AID 781, 2007;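 active means inhibition above about 70%, limit read from the data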
Target sequence (P63103 whole entry, looked up): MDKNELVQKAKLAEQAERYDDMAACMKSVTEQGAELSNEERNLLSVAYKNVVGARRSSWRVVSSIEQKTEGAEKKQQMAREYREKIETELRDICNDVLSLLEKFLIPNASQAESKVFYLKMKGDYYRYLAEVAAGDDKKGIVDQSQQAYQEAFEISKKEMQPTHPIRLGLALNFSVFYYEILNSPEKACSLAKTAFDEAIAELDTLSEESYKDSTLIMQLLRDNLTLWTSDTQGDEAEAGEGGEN
TNF necrop inh – inhibitors of TNF-alpha triggered necroptosis, primary screen, cell-based, Jurkat FADD-/-, single concentration. Jurkat FADD-/- TNF necroptosis rescue, ATP luminescence, 24 h; 0 = TNF only, 100 = no-TNF cells. activation (protection from cell death), % at 10 µM. actives 0.068% (n = 220,000);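 active means activation, meaning protection from cell death, of at least 50% relative to plate controls; inactive means activation below 50%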;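 further: necroptosis triggered by 40 ng/mL TNF-alpha added together with compound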
ROMK mod – ROMK potassium channel modulators, primary screen, cell-based, thallium flux, MLSMR library | ATP-sensitive inward rectifier potassium channel 1 (Homo sapiens), P48048 | actives 2% (n = 130,000) | B-score at 10 µM | AID 1918, 2009 | Tet-inducible ROMK, thallium flux fluorescence; actives lie on both sides;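 active means signal ratio slope over the read window, or its plate-corrected B-score, at least 3 SD from the plate mean, either direction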;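 further: B-score of the F/F0 ratio slope over 7 to 12 s after thallium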
Calpain2 inh – inhibitors of pig calpain II, primary screen, biochemical, fluorogenic peptide substrate, 1536-well; purified calpain II, 30 min; inhibition, % at 16 µM; actives 0.37% (n = 220,000); AID 1236, 2008;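 active means inhibition above about 50%, limit read from the data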
L929 necroptosis – inhibitors of zVAD-triggered necroptosis, primary screen, L929 cells; viability rescue, % at 10 µM; AID 1377, 2008; actives 0.38% (n = 220,000); L929 zVAD necroptosis rescue, ATP luminescence, 24 h; with zVAD 60 µM;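 active means activation, scaled between plate controls, above about 75%, limit read from the data; inactive means activation under that limit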
HMGR II inh – inhibitors of E. faecalis class II HMGR, primary screen, biochemical, Enterococcus faecalis; inhibition, % at 10 µM; HMG-CoA reductase (Enterococcus faecalis, mvaE); purified E. faecalis HMGR, NADPH absorbance 340 nm kinetic; AID 1066, 2008; actives 0.41% (n = 190,000);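 active means inhibition above a set limit, the median over all tested compounds plus 3 SD, cut at about 9.5% in these data; inconclusive means no clear call, values can overlap the other calls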;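 further: enzyme runs in reverse so mevalonate oxidation gives rising NADPH absorbance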
ROMK retest – ROMK channel modulator hit retest, confirmation, cell-based, thallium flux, duplicate, resupplied hits. shares compounds with ROMK mod. fluorescence ratio; hits give low values. normalized thallium flux (F/F0 slope) at 10 µM. actives 54% (n = 3,000);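 active means Flux at 10 µM at least 3 SD below or above vehicle control mean in one or both replicates; inconclusive means no clear call, values can overlap the other calls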
Each line names hits and unclear results; the compound was inactive in the other large screens (follow-up assays come after a bar, where shown).

O=C(NCc1cccnc1)/C(=C\c1ccc(-c2ccc(Br)cc2)o1)S(=O)(=O)c1ccccc1	none (no result: ROMK mod)
O=C(NCc1cccnc1)/C(=C/c1ccc(-c2cccc(C(F)(F)F)c2)o1)NC(=O)c1ccccc1	ROMK mod -5.1 | ROMK retest 0.054
COc1ccc(-c2nn[nH]n2)cc1OC	none
CCn1c(SCC(=O)Nc2nc3ccc(OC)cc3s2)nc2c1c(=O)n(C)c(=O)n2C	none (no result: ROMK mod) | ROMK retest inconclusive
CCOC(=O)C(=Cc1ccc(-n2cncn2)cc1)C(=O)OCC	ROMK mod -5.1 | ROMK retest 0.063
c1ccc(-c2nc(NCCCn3ccnc3)c3oc4ccccc4c3n2)cc1	none (no result: ROMK mod)
Cc1ccccc1NC(=O)COC(=O)C1(C)CC1(Cl)Cl (centres undefined)	none
Cc1csc(NC(=O)C2CCCN(S(=O)(=O)c3cccnc3)C2)n1 (centres undefined)	none (no result: ROMK mod)
CN1C(=O)C2(OCC(COc3ccc(Cl)cc3)O2)c2ccccc21 (centres undefined)	none (no result: ROMK mod) | ROMK retest inactive
COc1ccccc1C(=O)N1c2ccccc2Sc2ccccc21	none (no result: ROMK mod)
Cc1ccccc1N(CC(=O)N/N=C/c1cc(Br)c(C)o1)S(C)(=O)=O	none
COc1ccc(C2=CC(=O)OC3(CCCCC3)O2)cc1	ROMK mod -2.4 | ROMK retest 0.062
Cc1ccc(NC(=O)c2cc(N3C(=O)C4CC=CCC4C3=O)ccc2N2CCCCC2)cc1 (centres undefined)	none (no result: ROMK mod)
Cc1cccc(NC(=O)C2SC(=Nc3c(C)cccc3C)C(C(=O)N3CCOCC3)=C2N)c1 (centres undefined)	none (no result: ROMK mod)
O=C(N/N=C/c1ccc(-c2cccc([N+](=O)[O-])c2)o1)c1ccccc1O	none
Cc1cccc(C(=O)NC(=S)NNC(=O)Cc2ccccc2)c1	none
Cc1nn(Cc2ccccc2)c2c1C(c1ccc(Cl)cc1)C(C#N)=C(N)O2 (centres undefined)	ROMK mod -2.9 | ROMK retest 0.059
COc1cc(/C=C2\SC(=Nc3ccccc3)N(CCc3c[nH]c4ccccc34)C2=O)ccc1OC(C)C(=O)O (centres undefined)	none (no result: ROMK mod)
O=C(CN(Cc1ccc(F)cc1)S(=O)(=O)c1ccc(S(=O)(=O)N2CCOCC2)cc1)Nc1ccccc1	none
O=C(Nc1ccccc1)c1ccsc1	none (no result: ROMK mod)
COC(=O)[C@@]1(Cc2ccccc2)[C@@H]2C(=CC(=O)[C@H]2CC(=O)C(=O)N(C)C)CN1C(=O)c1ccccc1	ROMK mod -4.6 | ROMK retest 0.0492
COCCNC(=O)/C(C#N)=C/c1ccc(SC)cc1	ROMK mod -3.9 | ROMK retest 0.049
Cc1cc(C(=O)Nn2c(-c3ccc(Br)cc3)nc3ccccc3c2=O)ccc1[N+](=O)[O-]	none
Cn1c(-[n+]2c(-c3ccccc3)cc(-c3ccccc3)cc2-c2ccccc2)nc2cc([N+](=O)[O-])ccc21	none (no result: ROMK mod) | ROMK retest 0.06
N#Cc1c(N)n(CCOC(=O)c2cccc(Br)c2)c2nc3ccccc3nc12	none | ROMK retest inactive
Cc1ccc2nsnc2c1NC(=O)CCl	ROMK mod -13 | ROMK retest inactive
Cc1nn(C)c(C(=O)Sc2cccc(Cl)c2)c1[N+](=O)[O-]	ROMK mod -2.9 (no result: HMGR II inh) | ROMK retest 0.064
CC1Nc2ccccc2C(=O)N1NC(=O)c1ccc(Br)cc1 (centres undefined)	none
O=S(=O)(Cc1ccccc1)Nc1ccc(S(=O)(=O)NCC2CCCO2)cc1 (centres undefined)	none (no result: ROMK mod) | ROMK retest inactive
c1cc2c3c(cccc3c1)NC1(CCC3(CC1)Nc1cccc4cccc(c14)N3)N2	none (no result: ROMK mod, HMGR II inh) | ROMK retest 0.05
Cc1csc2nc3cc(C(N)=O)ccc3c(=O)n12	none (no result: ROMK mod, HMGR II inh) | ROMK retest inactive
CC(C)(C)c1ccc(N2C(=N)SCC2=O)cc1	ROMK mod -9.3 (no result: HMGR II inh) | ROMK retest 0.041

Source: PubChem
